Source: PubChem BioAssay (NCATS)
Where “and” joins values, the source holds several entries; their conditions need not be identical. Identical values can stand only once. Records with an inconclusive call do not appear. Where a structure was tested more than once in an assay, its records may differ in their call. Calls of active or inactive are those of the source. Unless noted, calls come from the whole dose curve; as a rule, active = well fitted inhibition curve with a large enough effect; inconclusive = small, poorly fitted or top-dose-only effect; inactive = no such curve, though single readings can be large or run the other way.

Each molecule was assayed against Mitogen-activated protein kinase 10 (Mus musculus) (UniProt Q61831) (assay: JNK3 AlphaScreen Assay (AID 530; active = well fitted curve in either direction with a large enough effect, not every such curve was filed as active;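 note: kinase came from lysate of stimulated human HepG2 cells; signal reports phosphorylation of biotinylated GST-cJun 1-79 at Ser73 with 10 µM ATP; % is set by controls: 0 for no effect and ±100 for the full control effect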)). Conditions: JNK3 lysate, c-Jun phosphorylation; series mostly up to 57.1 µM; activity change, negative = inhibition: at the top concentration.
How it was run: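 Room-temperature AlphaScreen kinase assay; pre-activated HepG2 lysate as JNK3 source, biotin-GST-cJun(1-79) substrate, 10 uM ATP, compound 15 min preincubation.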

| Structure (SMILES) | activity change, negative = inhibition |
| --- | --- |
| Cc1ccccc1-c1ccc2ncnc(N(C)Cc3ccco3)c2c1 | -2.91% (inactive) |
| COc1cccc(-c2cncnc2NCc2ccc(OC)cc2OC)c1 | -1.8% (inactive) |
| CN(Cc1ccco1)c1nc(-c2ccccc2Cl)nc2ccccc12 | 13.1% (inactive) |
| O=C(c1cccc(F)c1)N1CCC[C@@]2(CCN(C(c3ccccc3)c3ccccc3)C2)C1 | 2.41% (inactive) |
| COc1ccc(-c2nc3cnc(Nc4cccc(OC)c4)nc3n(CCC#N)c2=O)cc1 | 5.43% (inactive) |
| COc1cccc(-c2nc(Nc3ccncc3)c3ccccc3n2)c1 | -11.8% (inactive) |
| COc1ccccc1CNc1ncnc2ccc(-c3cccnc3)cc12 | -12.5% (inactive) |

What follows are molecules tested against 3',5'-cyclic-AMP phosphodiesterase 4B (Homo sapiens) (UniProt Q07343) (assay: qHTS Assay for Inhibitors of PDE-IV (AID 607; active = well fitted activation curve with a large enough effect in the main read-out, with a control signal flat, not every such curve was filed as active; note: % of control where 0% means no effect)). Conditions: HEK293 ACTOne CNG channel cells, membrane potential fluorescence; series mostly up to 22.9 µM; activation (PDE inhibition): at the top concentration.
Sequence of 3',5'-cyclic-AMP phosphodiesterase 4B (Homo sapiens) (Q07343 whole entry, looked up): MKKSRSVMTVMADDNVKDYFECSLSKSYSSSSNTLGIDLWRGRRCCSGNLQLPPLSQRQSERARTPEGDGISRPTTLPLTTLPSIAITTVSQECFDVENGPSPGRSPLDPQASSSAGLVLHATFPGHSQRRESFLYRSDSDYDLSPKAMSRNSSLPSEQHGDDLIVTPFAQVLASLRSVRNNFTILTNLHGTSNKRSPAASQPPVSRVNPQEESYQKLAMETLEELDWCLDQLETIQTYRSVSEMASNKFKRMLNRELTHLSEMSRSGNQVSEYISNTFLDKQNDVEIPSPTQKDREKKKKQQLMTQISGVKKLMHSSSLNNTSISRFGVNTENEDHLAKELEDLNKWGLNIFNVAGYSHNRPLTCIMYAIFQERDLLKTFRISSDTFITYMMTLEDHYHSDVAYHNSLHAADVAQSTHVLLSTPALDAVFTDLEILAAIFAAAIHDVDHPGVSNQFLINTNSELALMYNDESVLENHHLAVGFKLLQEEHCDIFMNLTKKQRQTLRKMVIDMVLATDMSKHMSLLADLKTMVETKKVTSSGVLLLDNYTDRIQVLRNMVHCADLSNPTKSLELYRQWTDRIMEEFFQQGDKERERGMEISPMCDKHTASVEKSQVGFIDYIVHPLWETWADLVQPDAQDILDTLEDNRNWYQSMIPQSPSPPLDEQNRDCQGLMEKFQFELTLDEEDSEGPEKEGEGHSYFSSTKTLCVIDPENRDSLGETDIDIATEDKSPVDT
How it was run: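 HEK293 ACTOne cells with CNG channel (1000/well), endogenous PDE4; membrane potential dye, compounds up to 22.9 uM final. Fluorescence Ex 535/Em 590; RO 20-1724 (100 uM final) as reference.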

| Structure (SMILES) | activation (PDE inhibition) |
| --- | --- |
| O=C(c1cccc(F)c1)N1CCC[C@@]2(CCN(C(c3ccccc3)c3ccccc3)C2)C1 | -10.9% (inactive) |
| COc1ccc(-c2nc3cnc(Nc4cccc(OC)c4)nc3n(CCC#N)c2=O)cc1 | 27.3% (inactive) |
| COc1cccc(-c2nc(Nc3ccncc3)c3ccccc3n2)c1 | 14.5% (inactive) |
| COc1c(-c2ccc(O)c(O)c2)oc2cc(O)cc(O)c2c1=O | 5.39% (inactive) |
| Nc1nc2n[nH]nc2c(=O)[nH]1 | 10.8% (inactive) |

These molecules were tested against Cytochrome P450 3A4 (Homo sapiens) (UniProt P08684) (assay: qHTS Assay for Inhibitors and Substrates of Cytochrome P450 3A4 (AID 884; note: nearly all actives have a fitted effect of over 50% in size; note: potency is the fitted concentration of half-maximal effect; for activity change, negative = inhibition: % is set by controls: 0 for no effect and ±100 for the full control effect)). Conditions: recombinant CYP3A4, Luciferin-PPXE luminescence; series mostly up to 57.1 µM; activity change, negative = inhibition: at the top concentration.
Sequence of Cytochrome P450 3A4 (Homo sapiens) (P08684 whole entry, looked up): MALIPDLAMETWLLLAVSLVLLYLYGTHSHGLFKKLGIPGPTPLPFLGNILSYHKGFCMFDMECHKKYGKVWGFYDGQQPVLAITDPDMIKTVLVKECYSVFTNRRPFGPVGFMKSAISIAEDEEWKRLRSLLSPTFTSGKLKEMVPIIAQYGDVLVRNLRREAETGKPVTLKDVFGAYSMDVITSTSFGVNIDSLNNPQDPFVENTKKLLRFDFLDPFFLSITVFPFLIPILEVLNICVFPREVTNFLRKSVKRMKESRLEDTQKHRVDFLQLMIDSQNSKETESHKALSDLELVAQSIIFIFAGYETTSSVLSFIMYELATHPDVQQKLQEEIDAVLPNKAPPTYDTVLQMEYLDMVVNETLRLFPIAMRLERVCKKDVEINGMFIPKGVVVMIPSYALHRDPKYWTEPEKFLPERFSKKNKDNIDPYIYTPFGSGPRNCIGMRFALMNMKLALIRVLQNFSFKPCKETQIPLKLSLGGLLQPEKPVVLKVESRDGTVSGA
How it was run: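 20 nM human CYP3A4 with 25 uM Luciferin-PPXE (at KM) in 200 mM KPO4, preincubated 10 min with compound; NADPH regeneration started a 60 min RT reaction. Luciferin detected by luminescence, normalized to 57 uM ketoconazole as full inhibition.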

| Structure (SMILES) | Potency | activity change, negative = inhibition |
| --- | --- | --- |
| COC(=O)c1c(OC)cc2c(c1C)Oc1c(Cl)c(OC(C)=O)c(Cl)c(C)c1C(=O)O2 | 15.8 µM (active) |  |
| O=c1cc(-c2ccc(O)c(O)c2)oc2cc(OC3OC(CO)C(O)C(O)C3O)cc(O)c12 (stereo not given) |  | -15% (inactive) |
| COC(=O)CCCOc1ccc(Cl)cc1Cl |  | 15.5% (inactive) |
| COC(=O)c1c(OC)cc2c(c1C)Oc1c(Cl)c(O)c(Cl)c(C)c1C(=O)O2 | 1.58 µM (active) |  |
| COc1cccc(-c2cncnc2NCc2ccc(OC)cc2OC)c1 | 0.501 µM (active) |  |
| CC(=O)OC1CC2C(C)(C)CCC(=O)[C@@]2(C)C2CC[C@@]3(C)C(c4ccoc4)OC(=O)C4OC43[C@]12C (stereo not given in full) |  | -27.9% (inactive) |
| O=C(c1cccc(F)c1)N1CCC[C@@]2(CCN(C(c3ccccc3)c3ccccc3)C2)C1 | 3.98 µM (active) |  |
| COc1ccc2c(c1)[C@@]1(C)CCC[C@](C)(CO)C1CC2 (stereo not given in full) | 10 µM (active) |  |
| COc1ccc(-c2cc(=O)c3c(OC)c(OC)c(OC)c(OC)c3o2)cc1 | 12.6 µM (active) |  |
| COc1ccc(-c2nc3cnc(Nc4cccc(OC)c4)nc3n(CCC#N)c2=O)cc1 | 3.98 µM (active) |  |
| CC(=O)OC1CC[C@]2(C)C(CC(OC(C)=O)[C@@]3(C)C4=CC(=O)OC(c5ccoc5)[C@]4(C)CCC23)C1(C)C (stereo not given in full) | inactive and 2.51 µM (active) |  |
| COc1cccc(-c2nc(Nc3ccncc3)c3ccccc3n2)c1 | 2.51 µM (active) |  |
| N[C@H](C(=O)O)C(O)C(O)C(O)CO (stereo not given in full) |  | -5.64% (inactive) |
| COc1ccccc1CNc1ncnc2ccc(-c3cccnc3)cc12 | 2 µM (active) |  |
| CC1(C)C=CC(=O)[C@]2(C)C1CC(=O)[C@]1(C)C2CC[C@@]2(C)C(c3ccoc3)OC(=O)C3OC321 (stereo not given in full) | 2 µM (active) |  |
| COc1c(-c2ccc(O)c(O)c2)oc2cc(O)cc(O)c2c1=O |  | -10.4% (inactive) |
| COc1ccc2c(c1)OC/C(=C/c1ccc(O)c(O)c1)C2=O | 31.6 µM (active) |  |
| COc1ccc(C(=O)O)c(O)c1OC |  | -1.84% (inactive) |
